According to PubChem BioAssay (EPA / NIEHS):
Records with an inconclusive call do not appear. The source made the active and inactive calls. Rule for the calls, unless noted: active = hit-call score of the fitted dose curve at least 0.9, where 1 is the maximum; inactive = score below 0.9.

How the values were obtained:
[1] = ATG_CRE_CIS: Attagene CIS-FACTORIAL HepG2 Assay for human cAMP Responsive Element (CRE) binding protein 3 (AID 2282926); details: HepG2 CRE cis-reporter, Attagene multiplexed mRNA; actives raise or lower the signal
How it was run: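 Transfected HepG2 were treated for 24 hours, then RNA was extracted and reporter cDNA amplified with sequence-specific primers. Labelled fragments were separated by capillary electrophoresis, and the CRE signal was fitted bidirectionally with DMSO as baseline.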

[2] = biological target: Hypoxia-inducible factor 1-alpha (Homo sapiens) (UniProt Q16665); test: ATG_HIF1a_CIS: Attagene CIS-FACTORIAL HepG2 Assay for human Hypoxia Inducible Factor 1 (HIF1A) (AID 2282951); details: HepG2 Attagene cis-factorial HIF1a reporter transcription; actives raise or lower the signal
How it was run: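 RT-PCR/capillary electrophoresis fluorescence readout of reporter transcripts from endogenous-TF-driven cis elements in transfected HepG2 cells, 24 h exposure; activity fitted in both directions against DMSO controls.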

[3] = biological target: Heat shock factor protein 1 (Homo sapiens) (UniProt Q00613); test: ATG_HSE_CIS: Attagene CIS-FACTORIAL HepG2 Assay for human Heat Shock Transcription Factor 1 (HSE) (AID 2282953); details: HepG2 HSE cis-reporter, Attagene RNA transcription; actives raise or lower the signal
How it was run: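 Endogenous transcription factor activity captured via cis-promoter reporter units transfected into HepG2; treatment lasted 24 h. Fluorescence intensity of reporter fragments analysed with bidirectional curve fitting, DMSO baseline.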

[4] = biological target: Paired box protein Pax-6 (Homo sapiens) (UniProt P26367); test: ATG_Pax6_CIS: Attagene CIS-FACTORIAL HepG2 Assay for human Paired Box 6 (PAX6) (AID 2282956); details: HepG2 CIS-FACTORIAL PAX6 reporter transcription, RNA readout; actives raise or lower the signal
How it was run: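 HepG2 cells transiently transfected with multiplexed cis-promoter reporter units (endogenous TF activity) were dosed for 24 h. Reporter mRNA was quantified by RT-PCR, 6-FAM labeling, HpaI digestion and capillary electrophoresis; bidirectional fitting versus DMSO baseline.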

[5] = ATG_RORE_CIS: Attagene CIS-FACTORIAL HepG2 Assay for human RAR-related Orphan Receptor Element (RORE) (AID 2282959); details: HepG2 Attagene cis-factorial RORE reporter, mRNA; actives raise or lower the signal
How it was run: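 Readout: fluorescent reporter mRNA by RT-PCR plus capillary electrophoresis, 24 h after dosing transfected HepG2 cells. Endogenous transcription factor activity on a cis promoter element is measured. Gain or loss of signal fitted against DMSO.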

[6] = ATG_TA_CIS: Attagene CIS-FACTORIAL HepG2 Assay for human TA Basal Promoter (AID 2282964); details: HepG2 Attagene CIS-factorial TA basal promoter reporter; actives raise or lower the signal
How it was run: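 Fluorescence from labelled RT-PCR reporter fragments, separated by capillary electrophoresis, gives the signal. Cells: HepG2 transiently carrying multiple reporter units, 24 h chemical dosing. Gain or loss relative to DMSO.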

[7] = ATG_TAL_CIS: Attagene CIS-FACTORIAL HepG2 Assay for human TAL Basal Promoter (AID 2282966); details: HepG2 Attagene cis-factorial TAL promoter reporter; actives raise or lower the signal;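 note: background control endpoint measuring basal TAL promoter reporter mRNA not a specific factor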
How it was run: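 Steps: transfect HepG2 with multiple reporter transcription units; dose 24 h; isolate RNA, reverse-transcribe, PCR-amplify, label with 6-FAM, digest with HpaI; resolve by capillary electrophoresis. Bidirectional fitting against DMSO baseline.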

[8] = ATG_TGFb_CIS: Attagene CIS-FACTORIAL HepG2 Assay for human Transforming Growth Factor (TGF) (AID 2282967); details: HepG2 Attagene CIS TGFb reporter, mRNA transcription; actives raise or lower the signal
How it was run: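 Bidirectional fitting relative to DMSO gave the endpoint. Underlying data: reporter mRNA from HepG2 cells carrying transiently transfected cis-regulated reporter constructs, harvested 24 h after dosing and analyzed by RT-PCR and capillary electrophoresis.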

[9] = ATG_VDRE_CIS: Attagene CIS-FACTORIAL HepG2 Assay for human Vitamin D Receptor Element (VDRE) (AID 2282968); details: HepG2 VDRE cis-reporter transcription, actives raise or lower the signal
How it was run: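 Reporter mRNA induction, quantified by capillary electrophoresis of fluorescently labelled RT-PCR products, was read 24 h after dosing HepG2 cells carrying transiently transfected cis-regulated reporter units; gain or loss relative to DMSO.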

[10] = ATG_M_32_TRANS: Attagene TRANS-FACTORIAL HepG2 Assay for M32 Transcription Factor (Internal Marker) (AID 2282984; active = hit-call score of the fitted dose curve at least 0.9, where 1 is the maximum;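 note: transcript level of a background control reporter unit measured by RT-PCR and capillary electrophoresis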); details: HepG2 Attagene TRANS M32 internal marker reporter
How it was run: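 Measures reporter mRNA induction in human HepG2 liver cells after 24 h chemical treatment. Transcripts from transiently transfected GAL4-UAS reporter units are amplified, fluorescently labelled and sized by capillary electrophoresis; gain of signal relative to DMSO.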

[11] = biological target: Transcriptional activator Myb (Homo sapiens) (UniProt P10242); test: ATG_Myb_CIS: Attagene CIS-FACTORIAL HepG2 Assay for human Myeloblastosis (Myb) Proto-Oncogene Transcription Factor (AID 2282986); details: HepG2 Attagene CIS-FACTORIAL Myb reporter transcription; actives raise or lower the signal
How it was run: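 HepG2, transient MRTU transfection (cis-element promoters, endogenous TF activity), 24 h compound exposure. Readout: reporter mRNA via RT-PCR, 6-FAM labeling, HpaI digest, capillary electrophoresis. Gain/loss fit vs DMSO.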

[12] = biological target: Nuclear respiratory factor 1 (Homo sapiens) (UniProt Q16656); test: ATG_NRF1_CIS: Attagene CIS-FACTORIAL HepG2 Assay for human Nuclear Respiratory Factor 1 (NRF1) Orphan Gene (AID 2282987); details: HepG2 NRF1 cis-element reporter, Attagene multiplex; actives raise or lower the signal
How it was run: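 Endogenous NRF1-driven reporter transcription measured in transiently transfected human HepG2 liver cells. Readout: reporter mRNA by RT-PCR and capillary electrophoresis with fluorescence detection, 24 h post-dosing. Gain or loss of signal fitted relative to DMSO baseline.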

[13] = ATG_NFI_CIS: Attagene CIS-FACTORIAL HepG2 Assay for human Nuclear Factor I (NFI) (AID 2282989); details: HepG2 cis-regulatory reporter, NFI response element transcription; actives raise or lower the signal
How it was run: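 Cells: human liver HepG2, transiently transfected with promoter-regulated reporter transcription units. Exposure 24 h. Detection: fluorescent RT-PCR products separated by capillary electrophoresis, normalised to DMSO negative control.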

[14] = ATG_NF_kB_CIS: Attagene CIS-FACTORIAL HepG2 Assay for human Nuclear Factor Kappa B (NF-kB) (AID 2282991); details: HepG2 Attagene cis-factorial NF-kB reporter mRNA; actives raise or lower the signal
How it was run: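 Read-out: reporter transcript levels quantified by RT-PCR plus capillary electrophoresis of 6-FAM-labelled, HpaI-cut fragments. Transfected HepG2 cells, 24 h compound exposure, endogenous NF-kB-driven cis element; gain or loss scored versus DMSO.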

[15] = ATG_NRF2_ARE_CIS: Attagene CIS-FACTORIAL HepG2 Assay for human Nuclear Factor Erythroid 2 Related Factor 2 (NFR2) response to Antioxidant Response Elements (ARE) (AID 2282992); details: HepG2 Attagene ARE/NRF2 reporter, transcription factor activity; actives raise or lower the signal
How it was run: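 HepG2 cells transiently transfected with multiplexed cis-regulated reporter transcription units measure endogenous transcription factor activity. Reporter mRNA at 24 h is quantified by RT-PCR, fluorescent labelling and capillary electrophoresis, with bidirectional fitting relative to DMSO.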

[16] = ATG_Oct_MLP_CIS: Attagene CIS-FACTORIAL HepG2 Assay for human Octamer-Binding Transcription Factor (Oct) (AID 2282993); details: HepG2 Attagene cis-factorial Oct reporter, mRNA; actives raise or lower the signal
How it was run: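 HepG2, transient MRTU transfection, cis promoter elements; 24 h dosing; RT-PCR/CE fluorescence read-out of reporter mRNA; fit both directions vs DMSO.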

[17] = biological target: Cellular tumor antigen p53 (Homo sapiens) (UniProt P04637); test: ATG_p53_CIS: Attagene CIS-FACTORIAL HepG2 Assay for human p53 Transcription Factor (AID 2282994); details: HepG2 p53 cis-element reporter, Attagene mRNA; actives raise or lower the signal
How it was run: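 HepG2 cells transiently transfected with multiplexed cis-regulated reporter transcription units read endogenous TF activity. After 24 h compound exposure, reporter mRNA was quantified by RT-PCR, fluorescent labelling, HpaI digestion and capillary electrophoresis; bidirectional fits versus DMSO baseline.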

[18] = biological target: Peroxisome proliferator-activated receptor gamma (Homo sapiens) (UniProt P37231); test: ATG_PPARg_TRANS: Attagene TRANS-FACTORIAL HepG2 Assay for human Peroxisome Proliferator-activated Receptor-gamma (PPARg) (AID 2283007; active = hit-call score of the fitted dose curve at least 0.9, where 1 is the maximum)
How it was run: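 Read-out: reporter mRNA induction, detected by fluorescence after RT-PCR and capillary electrophoresis. Transiently transfected human HepG2 liver cells carrying a chimeric NR-Gal4 construct were dosed for 24 h; activity was fitted upward relative to DMSO.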

[19] = biological target: Transcription factor E2F1 (Homo sapiens) (UniProt Q01094); test: ATG_E2F_CIS: Attagene CIS-FACTORIAL HepG2 Assay for human E2F Transcription Factor 1 (AID 2282935); details: HepG2 Attagene cis-reporter, E2F reporter RNA transcripts; actives raise or lower the signal
How it was run: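 Cis-element reporter mRNA induction in transiently transfected HepG2, 24 h exposure. Activity fitted in both directions relative to DMSO negative control.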

[20] = ATG_M_19_CIS: Attagene CIS-FACTORIAL HepG2 Assay for M19 Transcription Factor (Internal Marker) (AID 2282939); details: HepG2 Attagene CIS-FACTORIAL M19 internal marker reporter; actives raise or lower the signal
How it was run: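 Signals come from fluorescence of labelled reporter-specific PCR fragments resolved by capillary electrophoresis, following 24 h treatment of HepG2 cells transfected with cis-promoter reporter units; activity was fitted in both directions relative to DMSO.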

Measured: AC50

Chain of Cellular tumor antigen p53 (Homo sapiens) (P04637 whole entry, looked up): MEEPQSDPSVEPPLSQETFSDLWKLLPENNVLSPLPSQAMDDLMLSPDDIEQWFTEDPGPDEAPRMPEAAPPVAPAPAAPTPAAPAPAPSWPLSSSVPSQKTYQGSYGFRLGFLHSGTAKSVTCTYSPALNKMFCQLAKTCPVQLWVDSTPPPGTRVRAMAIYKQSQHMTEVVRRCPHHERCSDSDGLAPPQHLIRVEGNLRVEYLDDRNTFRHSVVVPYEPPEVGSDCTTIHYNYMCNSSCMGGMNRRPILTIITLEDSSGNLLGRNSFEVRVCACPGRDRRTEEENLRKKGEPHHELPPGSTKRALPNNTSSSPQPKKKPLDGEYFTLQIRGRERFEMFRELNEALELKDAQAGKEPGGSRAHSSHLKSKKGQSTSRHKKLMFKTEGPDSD
Chain of Transcriptional activator Myb (Homo sapiens) (P10242 whole entry, looked up): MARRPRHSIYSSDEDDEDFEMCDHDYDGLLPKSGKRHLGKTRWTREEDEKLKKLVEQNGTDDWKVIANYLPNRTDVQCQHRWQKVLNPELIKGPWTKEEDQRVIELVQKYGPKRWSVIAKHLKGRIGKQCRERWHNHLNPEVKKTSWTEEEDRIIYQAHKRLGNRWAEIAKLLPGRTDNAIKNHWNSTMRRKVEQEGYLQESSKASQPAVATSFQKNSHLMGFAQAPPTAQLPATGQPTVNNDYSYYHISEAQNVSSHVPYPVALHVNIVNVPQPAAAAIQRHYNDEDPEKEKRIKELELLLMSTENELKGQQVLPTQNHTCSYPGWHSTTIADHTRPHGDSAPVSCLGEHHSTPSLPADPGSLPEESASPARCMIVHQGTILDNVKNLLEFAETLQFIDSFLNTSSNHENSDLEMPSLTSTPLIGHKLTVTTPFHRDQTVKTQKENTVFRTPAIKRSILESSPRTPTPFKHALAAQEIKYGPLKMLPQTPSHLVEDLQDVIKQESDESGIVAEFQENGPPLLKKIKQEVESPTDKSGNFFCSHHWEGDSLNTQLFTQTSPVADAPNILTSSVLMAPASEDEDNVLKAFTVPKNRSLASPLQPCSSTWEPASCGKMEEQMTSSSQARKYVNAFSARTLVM
Chain of Hypoxia-inducible factor 1-alpha (Homo sapiens) (Q16665 whole entry, looked up): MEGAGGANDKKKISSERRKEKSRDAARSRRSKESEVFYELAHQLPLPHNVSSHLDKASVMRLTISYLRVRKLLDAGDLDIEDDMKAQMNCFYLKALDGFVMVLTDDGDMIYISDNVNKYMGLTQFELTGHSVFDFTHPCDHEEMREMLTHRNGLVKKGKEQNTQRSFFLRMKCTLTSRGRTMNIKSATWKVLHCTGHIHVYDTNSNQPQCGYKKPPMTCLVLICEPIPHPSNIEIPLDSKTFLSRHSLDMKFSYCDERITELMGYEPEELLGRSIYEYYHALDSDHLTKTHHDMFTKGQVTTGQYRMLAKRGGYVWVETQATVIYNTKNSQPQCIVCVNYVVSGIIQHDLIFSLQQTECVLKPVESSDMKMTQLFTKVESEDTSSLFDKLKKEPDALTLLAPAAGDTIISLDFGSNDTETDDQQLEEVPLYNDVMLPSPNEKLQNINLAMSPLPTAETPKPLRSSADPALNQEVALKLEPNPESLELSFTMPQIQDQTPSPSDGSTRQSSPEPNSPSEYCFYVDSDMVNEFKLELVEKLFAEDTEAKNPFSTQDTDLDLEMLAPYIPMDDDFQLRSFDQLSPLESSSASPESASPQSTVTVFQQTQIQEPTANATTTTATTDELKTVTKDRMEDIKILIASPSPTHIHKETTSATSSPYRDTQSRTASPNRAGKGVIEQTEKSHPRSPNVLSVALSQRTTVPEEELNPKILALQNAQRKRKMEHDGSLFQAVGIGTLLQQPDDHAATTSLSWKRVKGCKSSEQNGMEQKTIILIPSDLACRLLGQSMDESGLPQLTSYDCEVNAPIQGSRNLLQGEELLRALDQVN
Chain of Transcription factor E2F1 (Homo sapiens) (Q01094 whole entry, looked up): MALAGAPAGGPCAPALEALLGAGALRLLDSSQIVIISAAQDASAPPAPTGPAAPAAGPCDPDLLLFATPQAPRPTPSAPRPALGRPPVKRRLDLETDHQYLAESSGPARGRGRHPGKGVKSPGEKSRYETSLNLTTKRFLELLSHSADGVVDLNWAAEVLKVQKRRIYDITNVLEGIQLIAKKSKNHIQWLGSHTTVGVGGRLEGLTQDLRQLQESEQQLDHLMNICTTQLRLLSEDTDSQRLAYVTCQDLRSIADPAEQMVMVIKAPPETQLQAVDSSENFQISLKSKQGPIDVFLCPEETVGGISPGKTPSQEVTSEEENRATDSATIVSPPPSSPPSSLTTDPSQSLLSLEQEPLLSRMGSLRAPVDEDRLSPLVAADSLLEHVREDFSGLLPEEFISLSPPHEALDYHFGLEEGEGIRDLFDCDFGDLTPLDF
Chain of Nuclear respiratory factor 1 (Homo sapiens) (Q16656 whole entry, looked up): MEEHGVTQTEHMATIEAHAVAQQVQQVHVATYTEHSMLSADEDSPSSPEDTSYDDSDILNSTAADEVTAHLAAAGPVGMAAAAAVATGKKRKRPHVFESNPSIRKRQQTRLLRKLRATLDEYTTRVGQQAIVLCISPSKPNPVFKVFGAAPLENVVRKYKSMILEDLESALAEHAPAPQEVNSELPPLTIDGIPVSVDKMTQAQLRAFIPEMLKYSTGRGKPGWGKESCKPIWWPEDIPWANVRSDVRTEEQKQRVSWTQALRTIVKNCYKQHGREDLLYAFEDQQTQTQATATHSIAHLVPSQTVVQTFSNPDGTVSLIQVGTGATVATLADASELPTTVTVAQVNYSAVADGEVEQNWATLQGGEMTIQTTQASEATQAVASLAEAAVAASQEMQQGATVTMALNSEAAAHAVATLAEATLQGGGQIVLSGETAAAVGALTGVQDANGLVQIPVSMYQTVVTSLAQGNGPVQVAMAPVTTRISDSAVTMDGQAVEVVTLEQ
Chain of Heat shock factor protein 1 (Homo sapiens) (Q00613 whole entry, looked up, the tested form may be a part): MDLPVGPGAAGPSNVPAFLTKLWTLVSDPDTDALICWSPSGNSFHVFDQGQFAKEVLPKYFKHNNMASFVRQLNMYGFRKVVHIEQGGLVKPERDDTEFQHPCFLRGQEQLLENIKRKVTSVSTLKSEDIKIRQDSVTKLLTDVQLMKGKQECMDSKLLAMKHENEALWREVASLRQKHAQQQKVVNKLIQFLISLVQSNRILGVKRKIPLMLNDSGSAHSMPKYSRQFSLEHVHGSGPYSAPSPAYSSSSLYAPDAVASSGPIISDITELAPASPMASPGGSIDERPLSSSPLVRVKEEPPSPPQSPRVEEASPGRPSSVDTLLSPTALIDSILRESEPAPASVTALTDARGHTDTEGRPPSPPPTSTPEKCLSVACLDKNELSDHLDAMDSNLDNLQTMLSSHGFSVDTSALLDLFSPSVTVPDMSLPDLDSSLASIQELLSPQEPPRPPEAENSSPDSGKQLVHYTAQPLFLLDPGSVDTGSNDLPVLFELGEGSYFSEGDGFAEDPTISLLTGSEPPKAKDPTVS
Chain of Paired box protein Pax-6 (Homo sapiens) (P26367 whole entry, looked up): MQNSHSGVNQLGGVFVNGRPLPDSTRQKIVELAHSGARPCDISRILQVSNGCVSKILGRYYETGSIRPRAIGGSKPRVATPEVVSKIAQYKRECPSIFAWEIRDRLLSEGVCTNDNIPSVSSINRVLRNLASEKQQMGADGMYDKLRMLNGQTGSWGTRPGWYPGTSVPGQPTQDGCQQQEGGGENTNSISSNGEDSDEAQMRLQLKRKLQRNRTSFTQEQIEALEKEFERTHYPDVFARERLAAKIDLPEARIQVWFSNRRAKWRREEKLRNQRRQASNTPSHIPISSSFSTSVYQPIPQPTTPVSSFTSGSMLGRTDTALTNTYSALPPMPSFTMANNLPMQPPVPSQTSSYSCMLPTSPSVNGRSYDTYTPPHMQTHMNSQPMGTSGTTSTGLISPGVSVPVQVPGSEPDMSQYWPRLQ
Chain of Peroxisome proliferator-activated receptor gamma (Homo sapiens) (P37231 whole entry, looked up, the tested form may be a part): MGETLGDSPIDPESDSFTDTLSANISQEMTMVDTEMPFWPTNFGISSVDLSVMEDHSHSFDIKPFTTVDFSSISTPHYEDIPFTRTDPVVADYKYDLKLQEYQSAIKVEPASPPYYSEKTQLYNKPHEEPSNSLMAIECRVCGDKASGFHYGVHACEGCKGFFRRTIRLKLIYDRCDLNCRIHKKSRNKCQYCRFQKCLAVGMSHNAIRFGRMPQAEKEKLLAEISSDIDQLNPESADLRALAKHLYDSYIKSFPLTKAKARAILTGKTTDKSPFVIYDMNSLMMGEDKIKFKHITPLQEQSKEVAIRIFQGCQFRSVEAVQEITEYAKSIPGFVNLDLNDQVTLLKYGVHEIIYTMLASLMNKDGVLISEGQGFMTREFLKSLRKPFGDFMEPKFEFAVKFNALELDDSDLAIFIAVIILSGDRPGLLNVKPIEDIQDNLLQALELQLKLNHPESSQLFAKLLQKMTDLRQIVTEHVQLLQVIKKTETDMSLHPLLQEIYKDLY

CC1(C)CC(=O)CC(C)(C)N1[O]
active: [15] 19.8 µM
not listed: [19] | [20]
inactive: all other assays above

O=S(=O)(O)OOS(=O)(=O)O
not listed: [6] | [17]
inactive: all other assays above

O=[N+]([O-])O
not listed: [5] | [9] | [10] | [14] | [17]
inactive: all other assays above

CCOC(=O)NC(=S)Nc1ccccc1NC(=S)NC(=O)OCC
active: [15] 5.19 µM
not listed: [6] | [16]
inactive: all other assays above

O=C(O)CCCc1ccc(N(CCCl)CCCl)cc1
active: [17] 54.7 µM
not listed: [4] | [5] | [6] | [18]
inactive: all other assays above

O=C(CCl)c1ccccc1
active: [1] 8.31 µM | [12] 54.4 µM | [15] 8.04 µM | [17] 58.6 µM | [18] 16.4 µM
not listed: [8] | [10] | [16] | [20]
inactive: all other assays above

CC(C)COP(=O)(OCC(C)C)OCC(C)C
active: [9] 55.8 µM | [15] 37 µM | [18] 49.8 µM
inactive: all other assays above

[CH3][Sn]([CH3])([Cl])[Cl]
active: [3] 114 µM | [15] 63.8 µM
not listed: [6] | [16] | [17]
inactive: all other assays above

N#CCCCl
not listed: [6] | [8] | [10] | [18] | [19]
inactive: all other assays above

CC(C)(C)C(O)C(Oc1ccc(-c2ccccc2)cc1)n1cncn1 (stereo not given)
active: [3] 59.6 µM | [6] 33.4 µM | [8] 0.672 µM | [9] 9 µM | [15] 41.6 µM | [17] 44 µM | [18] 14.3 µM
not listed: [1]
inactive: all other assays above

NNc1ccccc1
active: [15] 47.1 µM | [18] 29.2 µM
not listed: [9] | [16] | [17] | [19] | [20]
inactive: all other assays above

CCCOC(=O)c1ccccc1C(=O)OCCC
active: [18] 86.3 µM
not listed: [8] | [9]
inactive: all other assays above

O=[N+]([O-])c1cc(C(F)(F)F)c(Cl)c([N+](=O)[O-])c1Cl
active: [3] 5.39 µM | [9] 5.51 µM | [13] 6.17 µM | [14] 3.71 µM | [15] 1.3 µM | [18] 8.34 µM
not listed: [4] | [8] | [10] | [20]
inactive: all other assays above

Cc1ncc(C[n+]2csc(CCO)c2C)c(N)n1
not listed: [2] | [3] | [10]
inactive: all other assays above

O=C=Nc1ccccc1
not listed: [4] | [5] | [10] | [17]
inactive: all other assays above

CC(C)(C)C(=O)CCl
active: [2] 62.4 µM | [3] 157 µM | [15] 21.6 µM | [18] 25.7 µM
not listed: [6] | [16] | [19] | [20]
inactive: all other assays above
